Source: PubChem (National Center for Advancing Translational Sciences (NCATS))
Many of the other results were omitted from the sample, so hits are more common in it than they were.
IDH1 R132H inh = human IDH1 R132H inhibition | Potency, µM (doses to about 76.6 µM), hits mostly inhibitors | O75874 | IDH1-R132H enzyme, NADPH consumption, diaphorase/resazurin fluorescence | 390,000 compounds, 0.093% hits; also: nearly all actives have a fitted effect of over 65% in size
Target sequence (O75874 whole entry R132H, stated change not applied): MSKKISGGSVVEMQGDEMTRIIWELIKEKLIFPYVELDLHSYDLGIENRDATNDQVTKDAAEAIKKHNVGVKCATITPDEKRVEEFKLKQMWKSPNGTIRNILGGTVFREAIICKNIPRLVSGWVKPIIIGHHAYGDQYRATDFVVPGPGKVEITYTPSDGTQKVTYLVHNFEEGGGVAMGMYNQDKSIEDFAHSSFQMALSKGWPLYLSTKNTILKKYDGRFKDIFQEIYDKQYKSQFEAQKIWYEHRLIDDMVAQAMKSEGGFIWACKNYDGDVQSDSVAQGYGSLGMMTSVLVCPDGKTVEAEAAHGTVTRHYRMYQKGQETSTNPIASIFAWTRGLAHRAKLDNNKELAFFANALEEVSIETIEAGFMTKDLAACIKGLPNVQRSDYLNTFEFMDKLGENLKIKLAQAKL
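IDH1-R132H (0.5 ug/mL dispensed) in pH 7.5 Tris buffer was preincubated 30 min with compound, then given a substrate mix of 0.016 mM NADPH and 2 mM alpha-KG for 80 min at room temperature; remaining NADPH was read by diaphorase/resazurin fluorescence.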
ASM inhibitor = human S-ASM enzyme inhibition; AID 504937; 340,000 compounds, 0.006% hits; Potency, µM (highest dose often 57.5 µM), usual class: inhibitors; P17405; placental ASM, HMU-PC fluorogenic substrate, 60 min
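Human placenta-derived ASM enzyme was preincubated with compound for 10 minutes at room temperature, then given fluorogenic substrate HMU-PC0 (9 uM final) for 60 minutes at 37 °C; a pH 10 stop preceded fluorescence reading at Ex 386/Em 447 nm.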
Mito fusion act = mitochondrial division inhibition or fusion activation; S. cerevisiae fusion-defective mutant growth rescue, CellTiterGlo 48 h; Potency, µM (series often up to 46.1 µM), actives largely listed as activators; 320,000 compounds, 0.23% hits; AID 485298; also: nearly all actives have a fitted effect of over 45% in size
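S. cerevisiae fusion-defective temperature-sensitive mutants (e.g. fzo1-1, mgm1-5) grown 48 h at 37C in YPEG (ethanol/glycerol non-fermentable) medium with 23 nl compound per well; growth rescue read as CellTiterGlo luminescence.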
RGS4 inh = inhibitors of human regulator of G protein signaling 4; Transcreener GDP fluorescence polarization, RGS4-accelerated GTP hydrolysis; Potency, µM (series often up to 114 µM), usual class: inhibitors; 390,000 compounds, 0.039% hits; AID 504845; also: nearly all actives have a fitted effect of over 75% in size
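MLSMR compounds (23 nl, pin-transferred) preincubated 10 min at room temperature with a 500nM (2x) first reagent, then RGS4 at 900nM (2x) plus Transcreener GDP mix added; fluorescence polarization (620/688 nm) read before and after 90 min at 30 °C.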
LDHA inh = blocks human lactate dehydrogenase A; AID 1347041; P00338; purified LDHA, NADH/diaphorase-resazurin fluorescence; active compounds read low; 480,000 compounds, 0.15% hits; activity change, % (values are at about 110 or 230 µM); in the data active = activity change below about -30%; inconclusive = mostly about -25% to -30%
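Human LDH5 at 2 nM final in Tris HCl pH 7.4 with 0.06 mM NADH and 0.2 mM pyruvate, reacted 5 minutes at room temperature. Remaining NADH coupled via diaphorase/resazurin; resorufin fluorescence read at 0 and 20 minutes, normalized to enzyme-free and DMSO wells.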
ClpP mod = qHTS Assay for Activators of ClpP; ATP-dependent Clp protease proteolytic subunit (Bacillus subtilis (strain 168)), P80244; purified B. subtilis ClpP, FRET peptide cleavage, 20 min; Potency, µM (series often up to 57.5 µM); 340,000 compounds, 1.9% hits; active = well fitted falling curve with a large enough effect; inconclusive = small, poorly fitted or top-dose-only effect; inactive = no such curve, though single readings can be large or run the other way; also: the source files actives as falling curves though it sought activators and does not explain the sign; nearly all actives have a fitted effect of over 65% in size
Target sequence (P80244 whole entry, looked up): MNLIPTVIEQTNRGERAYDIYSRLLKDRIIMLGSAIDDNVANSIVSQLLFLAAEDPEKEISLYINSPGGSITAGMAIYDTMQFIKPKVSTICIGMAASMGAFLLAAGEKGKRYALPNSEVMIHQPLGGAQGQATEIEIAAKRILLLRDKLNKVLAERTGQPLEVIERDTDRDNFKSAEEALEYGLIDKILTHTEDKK
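Buffer: 100 mM Tris/HCl pH8, 100 mM KCl, 0.05% low protease BSA, 2.5% glycerol, 0.01% Tween-20. ClpP 10 microg/mL final; 20 min RT; delta FRET normalized to ADEP and DMSO controls.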
A number is an active result; [ ] = dose if it differs, or a comment. Unless noted, calls follow the shape of the dose curve; as a rule, active = well fitted curve in the direction sought with a large enough effect; inconclusive = small, poorly fitted or top-dose-only effect, or another doubt; inactive = no such curve, though single readings can be large; an effect the other way counts as inactive or inconclusive.

`NC(=O)c1ccccc1N=Cc1ccccn1` gave IDH1 R132H inh inactive, ASM inhibitor inactive, Mito fusion act inactive, RGS4 inh inactive, LDHA inh inactive and ClpP mod 25.1µM.
Cn1c(=O)c2c(nc(N3CCN(C(=O)Cc4ccccc4)CC3)n2Cc2ccccc2)n(C)c1=O was read as LDHA inh inactive.
Screening C(=C\c1nnc(-c2cccs2)o1)/c1ccccc1 returned IDH1 R132H inh inactive, ASM inhibitor inactive, Mito fusion act inactive, RGS4 inh inactive, LDHA inh inactive and ClpP mod 14.1µM.
CS(=O)(=O)c1ccc(C(=O)OCC(=O)NC23CC4CC(CC(C4)C2)C3)cc1[N+](=O)[O-] was read as IDH1 R132H inh 32µM, Mito fusion act inactive, RGS4 inh inactive, LDHA inh inactive and ClpP mod inactive.
For O=C(OCCOc1ccc(Br)cc1)c1ccccc1C(=O)c1ccc(Cl)cc1 the results were LDHA inh inactive.
Screening CCOC(=O)c1ccc(N2C(=O)c3n[nH]c(-c4ccco4)c3C2c2cccc([N+](=O)[O-])c2)cc1 (stereo not given) returned IDH1 R132H inh inactive, ASM inhibitor 28µM, Mito fusion act inconclusive, RGS4 inh inactive, LDHA inh inactive and ClpP mod inactive.
`O=S(=O)(NCc1ccccc1)c1cccs1` gave IDH1 R132H inh inactive, ASM inhibitor inactive, Mito fusion act inactive, RGS4 inh inactive, LDHA inh inactive and ClpP mod 14.1µM.
For O=C(NCC1CC1)C1CC1c1ccncc1 (stereo not given) the results were LDHA inh inactive.
`O=C(CCC(=O)N1CCN(c2cccc(Cl)c2)CC1)c1cccs1` gave IDH1 R132H inh inactive, ASM inhibitor inactive, Mito fusion act inactive, RGS4 inh inactive and LDHA inh inactive.
COC(=O)c1ccccc1NC(=O)C1CCCCC1C(=O)O (stereo not given) was read as IDH1 R132H inh inactive, ASM inhibitor inactive, Mito fusion act inactive, RGS4 inh inactive, LDHA inh inactive and ClpP mod 28µM.
Screening CN(C)c1ccc(-c2nnn(Cc3ccccc3Br)n2)cc1 returned IDH1 R132H inh inactive, ASM inhibitor inactive, Mito fusion act inactive, RGS4 inh inactive, LDHA inh inactive and ClpP mod 28.2µM.
For CCCCC(=O)N(C)Cc1ccc(OC)cc1 the results were LDHA inh inactive.
For CCCCCc1c(O)c2ccccc2[nH]c1=O the results were IDH1 R132H inh inactive, ASM inhibitor inactive, Mito fusion act inactive, RGS4 inh inactive, LDHA inh inactive and ClpP mod 25µM.
For CC1CC2(NC(=O)NC2=O)C(C)CN1C (stereo not given) the results were IDH1 R132H inh inactive, ASM inhibitor inactive, Mito fusion act inactive, RGS4 inh inactive, LDHA inh inactive and ClpP mod 25.1µM.
For CCOc1ccc(C(=O)NC(C(=O)N2CCC2)C(C)C)cc1 (stereo not given) the results were IDH1 R132H inh inactive, Mito fusion act inactive, RGS4 inh inactive, LDHA inh inactive and ClpP mod 28µM.
CCCn1nnc(NC(=O)c2ccc(-c3cccc(Cl)c3)o2)n1 was read as IDH1 R132H inh inactive, ASM inhibitor inactive, Mito fusion act inactive, RGS4 inh inactive, LDHA inh inactive and ClpP mod inconclusive.
CCCNc1c(NS(=O)(=O)c2ccc(Br)cc2)c(=O)oc2ccccc12 was read as IDH1 R132H inh inactive, ASM inhibitor inactive, Mito fusion act 8.9µM, RGS4 inh inactive and LDHA inh inactive.
For COc1cc(C(=O)N2CCCCC2)ccc1OCc1c(C)noc1C the results were LDHA inh inactive.
`Cc1ccc(CSc2ncnc3c2cnn3-c2ccccc2)cc1` gave IDH1 R132H inh inactive, ASM inhibitor inactive, Mito fusion act inactive, RGS4 inh inactive, LDHA inh inactive and ClpP mod 25µM.
O=C(N/N=C\C=C\c1ccc([N+](=O)[O-])o1)c1cccs1 was read as IDH1 R132H inh inactive, ASM inhibitor inactive, Mito fusion act inactive, RGS4 inh inactive and LDHA inh -30.
For Cc1cc(C)c(S(=O)(=O)N2CCN(C(C(=O)NC3CC3)c3ccccc3)CC2)c(C)c1 (stereo not given) the results were LDHA inh inactive.
For Cn1c(-c2sc3cc(C(F)(F)F)cnc3c2-c2ccccn2)n[nH]c1=S the results were IDH1 R132H inh inactive, ASM inhibitor inactive, Mito fusion act inactive, RGS4 inh inactive and LDHA inh inactive.
Screening Cc1sc2ncnc(N(C)CCc3ccccn3)c2c1C returned IDH1 R132H inh inactive, ASM inhibitor inactive, Mito fusion act inactive, RGS4 inh inactive and LDHA inh -32.3.
Cc1nnc(Cn2c(=O)c(C#N)cn(C3CC3)c2=O)o1 was read as LDHA inh inactive.
COc1ccc(-c2cc(C(=O)O)c3c(C)nn(-c4ccccn4)c3n2)cc1 was read as IDH1 R132H inh inactive, ASM inhibitor inactive, Mito fusion act inactive, RGS4 inh inactive, LDHA inh inactive and ClpP mod inactive.
`Cc1c(C(=O)N2CCC(C)CC2)c(S(=O)(=O)NCCc2ccc(Cl)cc2)c(C)n1C` gave LDHA inh inactive.
`O=C(CNC(=O)c1ccccc1)NCC(=O)OCC(=O)c1cccc2ccccc12` gave RGS4 inh inactive, LDHA inh inactive and ClpP mod inactive.
For Cc1c(C)n(CC(O)CN2CCCCC2)c2ccccc12 (stereo not given) the results were IDH1 R132H inh inactive, ASM inhibitor inactive, Mito fusion act inactive, RGS4 inh inactive, LDHA inh inconclusive and ClpP mod 31.6µM.
COc1cc(C(=O)NCCCNc2nc3cc(C)cc(C)c3cc2C#N)cc(OC)c1OC was read as IDH1 R132H inh inactive, ASM inhibitor inactive, Mito fusion act inactive, RGS4 inh inactive, LDHA inh inactive and ClpP mod 25.1µM.
For O=C(c1ccco1)N(Cc1cccs1)C1CC1 the results were LDHA inh inactive.
Screening COc1ccc(N2CCN(C(=O)c3cc(N4C(=O)C5C6CCC(C6)C5C4=O)ccc3Cl)CC2)cc1 (stereo not given) returned IDH1 R132H inh inactive, ASM inhibitor inactive, Mito fusion act inactive, RGS4 inh inactive, LDHA inh inactive and ClpP mod inconclusive.
